Consider 38 molecules from PubChem BioAssay AID743314 (Broad Institute, 2014).

Measured potencies and affinities stand elsewhere. Inconclusive results are not listed. Unmarked numbers belong to inactive results. The source made the active and inactive calls.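 How the source made its calls: active means fitted half-maximal concentration no higher than twice the top tested dose, in every repeat run; inconclusive means repeat runs disagree, poor fit, or flat partial inhibition; inactive means the rest.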

The target in the assay is Endoplasmic reticulum aminopeptidase 1 (Homo sapiens) (UniProt Q9NZ08). In words: inhibition of human ERAP1 enzyme activity – biochemical, cherry-pick, set 2, plate reader, dose response (AID 743314).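 Further: 0% = neutral control wells and -100% = L-leucinethiol positive control.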 As to conditions: Recombinant ERAP1, Leu-AMC fluorescence, 60 min; series mostly up to 11 µM.
Sequence of Endoplasmic reticulum aminopeptidase 1 (Homo sapiens) (Q9NZ08 whole entry, looked up): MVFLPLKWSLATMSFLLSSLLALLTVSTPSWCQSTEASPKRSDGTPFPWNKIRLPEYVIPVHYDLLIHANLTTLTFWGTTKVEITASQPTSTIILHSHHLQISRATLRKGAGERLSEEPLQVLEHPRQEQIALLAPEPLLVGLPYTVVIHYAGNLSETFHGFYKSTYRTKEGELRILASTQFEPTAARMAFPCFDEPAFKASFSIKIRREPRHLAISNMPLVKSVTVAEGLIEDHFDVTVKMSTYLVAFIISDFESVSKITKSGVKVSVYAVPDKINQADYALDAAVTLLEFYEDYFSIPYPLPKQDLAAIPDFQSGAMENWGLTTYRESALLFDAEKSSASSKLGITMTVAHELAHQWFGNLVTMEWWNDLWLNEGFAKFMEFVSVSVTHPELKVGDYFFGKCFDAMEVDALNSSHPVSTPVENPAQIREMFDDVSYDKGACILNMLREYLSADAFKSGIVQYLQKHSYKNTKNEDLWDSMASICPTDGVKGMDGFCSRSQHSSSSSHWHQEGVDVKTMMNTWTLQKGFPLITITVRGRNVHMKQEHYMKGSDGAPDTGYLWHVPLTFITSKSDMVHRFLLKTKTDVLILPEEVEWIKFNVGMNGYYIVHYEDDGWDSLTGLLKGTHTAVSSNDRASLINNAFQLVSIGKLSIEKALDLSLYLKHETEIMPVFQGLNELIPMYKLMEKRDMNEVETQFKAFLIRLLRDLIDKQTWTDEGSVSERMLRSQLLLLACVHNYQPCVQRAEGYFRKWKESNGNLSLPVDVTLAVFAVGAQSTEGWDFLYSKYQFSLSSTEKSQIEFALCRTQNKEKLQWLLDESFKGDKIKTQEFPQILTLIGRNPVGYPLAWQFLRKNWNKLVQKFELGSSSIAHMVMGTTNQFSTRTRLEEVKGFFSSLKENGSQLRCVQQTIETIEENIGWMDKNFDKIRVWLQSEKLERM
In the case of `COc1ccc(CN(C)C[C@H]2Oc3c(NC(=O)NC4CCCCC4)cccc3C(=O)N([C@H](C)CO)C[C@@H]2C)cc1`, the outcome was inactive.

On to `COc1ccc([N+](=O)[O-])cc1NS(=O)(=O)c1cccc(C(=O)O)c1`, for which the outcome was inactive.

Take `Cc1ccc(-c2cc(C(=O)N3CCCC3)c3ccccc3n2)s1`: the outcome was inactive.

With `C[C@@H]1CN([C@H](C)CO)C(=O)c2cccc(NC(=O)Nc3ccc(C(F)(F)F)cc3)c2O[C@H]1CN(C)C`, the result was inactive.

In the case of `C[C@@H]1CN([C@@H](C)CO)C(=O)c2cc(NC(=O)CCN3CCOCC3)ccc2O[C@H]1CN(C)S(=O)(=O)c1ccccc1`, the outcome was inactive.

On to `Cn1cnc(Sc2ncnc3nc[nH]c23)c1[N+](=O)[O-]`, for which the result was inactive.

In the case of `C[C@@H]1CN([C@H](C)CO)C(=O)c2cc(NC(=O)C3CC3)ccc2O[C@H]1CN(C)Cc1ccncc1`, the activity change, negative = inhibition is 26.1% [at 2.6 µM].

With `COc1ccc(C(=O)NCc2nnc(SCCOc3ccccc3)n2C)cc1`, the outcome was inactive.

As to `CC1CN(Cc2cc(=O)oc3cc(O)c(Cl)cc23)CC(C)O1` (stereo not drawn), the result was inactive.

Take `COCCN(C(=O)COC(=O)CNC(=O)c1cccs1)c1c(N)n(Cc2ccccc2)c(=O)[nH]c1=O`: the outcome was inactive.

Take `C[C@@H]1CN([C@H](C)CO)S(=O)(=O)c2ccc(-c3ccccc3)cc2O[C@H]1CN(C)S(C)(=O)=O`: the result was inactive.

Consider `CN(CC(=O)Nc1cccc(F)c1)C(=O)CCc1nc2ccccc2c(=O)[nH]1`, for which the outcome was inactive.

Turning to `Cc1noc(C)c1NC(=O)N(C)C[C@@H]1Oc2c(NC(=O)Nc3ccc(F)cc3)cccc2C(=O)N([C@H](C)CO)C[C@H]1C`, the result was inactive.

With `COc1ccc(NC(=O)Nc2cccc3c2O[C@H](CN(C)Cc2ccc(C(=O)O)cc2)[C@H](C)CN([C@H](C)CO)C3=O)cc1`, the outcome was inactive.

In the case of `Cc1nc2ccc(NC(=O)c3ccc(=O)[nH]c3)cc2s1`, the result was inactive.

With `CCc1c(C)c2cc(Cl)c(O)c(CN3CCCC3)c2oc1=O`, the outcome was inactive.

For `Cc1noc(C)c1NC(=O)N(C)C[C@@H]1Oc2c(NC(=O)Nc3ccc(F)cc3)cccc2C(=O)N([C@@H](C)CO)C[C@H]1C`, the outcome was inactive.

Regarding `Cc1oc2c(c(C)cc3oc(=O)c(CC(=O)N[C@H](C(=O)O)C(C)C)c(C)c32)c1C`, the outcome was inactive.

Take `COc1ccc(-c2cc(=O)oc3cc(OC(C)C(=O)NC(Cc4c[nH]c5ccc(O)cc45)C(=O)O)ccc23)cc1` (stereo not drawn): the result was inactive.

For the molecule `Cc1ccc(NC(=O)C2CCCN2C(=O)c2cccs2)c(C)c1` (stereo not drawn), the outcome was inactive.

For the molecule `Cc1[nH]c2ccccc2c1C(=O)CN1C(=O)C(=O)N(Cc2ccco2)C1=O`, the result was inactive.

Consider `O=C(CSc1nnc2ccc(-c3ccc(F)cc3)nn12)N1CCCC1`, for which the outcome was inactive.

For the molecule `C[C@H](CO)N1C[C@H](C)[C@@H](CN(C)C)OCCCC[C@H](C)Oc2ccc(NS(=O)(=O)c3ccc(Cl)cc3)cc2C1=O`, the outcome was inactive.

Consider `Cc1cc(Br)ccc1NC(=O)CN(C)C(=O)Cn1c(=O)cnc2ccccc21`, for which the result was inactive.

With `C[C@@H]1CN([C@H](C)CO)C(=O)c2cc(NC(=O)CCN3CCOCC3)ccc2O[C@H]1CN(C)S(=O)(=O)c1ccccc1`, the result was inactive.

Turning to `COc1ccc(CN(C)C[C@@H]2OCCCC[C@H](C)Oc3ccc(NS(=O)(=O)c4cccs4)cc3C(=O)N([C@@H](C)CO)C[C@H]2C)cc1`, the result was inactive.

Regarding `CN(C)C(=O)c1cccc(-c2ccc3c(c2)[C@@H]2[C@@H](CCN2Cc2nccs2)[C@@H](CO)N3)c1`, the outcome was inactive.

Take `CCN(CC)CCCN=C1N[C@@H](c2ccccc2)C(C(=O)OC)=C(C)N1CC`: the result was inactive.

On to `CCOC(=O)C1CCN(S(=O)(=O)c2ccc3c(c2)CC(=O)N3C)CC1`, for which the outcome was inactive.

`CN(C(=O)CSc1nnc(C(F)(F)F)n1C)c1c(N)n(Cc2ccccc2)c(=O)[nH]c1=O`: the outcome was inactive.

As for `O=S(=O)(Nc1cccc(-c2cn3c(n2)SCC3)c1)c1ccccc1`, the result was inactive.

Consider `COc1ccc2c3c([nH]c2c1)[C@@H](CO)N(C(C)=O)CC31CN(S(=O)(=O)c2cccs2)C1`, for which the result was inactive.

For the molecule `Cc1ccc(C)c(NC(=O)C2CC(O)CN2C(=O)Oc2ccccc2)c1` (stereo not drawn), the outcome was inactive.

Regarding `CC(=O)N1CCCCN2[C@H](CO)[C@@H](c3ccc(-c4ccccc4)cc3)[C@H]2C1`, the outcome was inactive.

As to `CCn1cnc2c1c(=O)n(CC(=O)NCC(F)(F)F)c(=O)n2Cc1ccccc1`, the result was inactive.

For the molecule `Cc1ccc(SC(C)C(=O)NCc2ccncc2)cc1` (stereo not drawn), the outcome was inactive.

As to `COC(=O)[C@H]1[C@H](CO)[C@H]2Cn3c(ccc(C4=CCCC4)c3=O)[C@H]2N1C(=O)C1CC1`, the result was inactive.

`C[C@@H]1CCCCO[C@H](CN(C)C)[C@@H](C)CN([C@H](C)CO)C(=O)c2cc(NS(=O)(=O)c3ccc(Cl)cc3)ccc2O1`: the result was inactive.
